Data as given in the supplement of paper PMC12024529.
“And” between values parts separate entries of the source, which are not always exact repeats. Identical values can stand only once.

System: HEK293 WT BDD-FVIII-Gluc
Experiment: secreted FVIII-Gluc luciferase Z-score vs DMSO control; higher = more FVIII-Gluc secretion
Conditions: 5 µM
Method: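 Natural plant-compound library (480 compounds, ST catalogue IDs) screened on HEK293 cells stably expressing WT BDD-FVIII-Gaussia luciferase fusion at 5 µM. Secreted Gluc activity in the medium is given as a Z-score relative to DMSO controls.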

Row | SMILES | secreted FVIII-Gluc luciferase Z-score
1 | O=c1cc(-c2ccc(O)c(O)c2)oc2cc(O)cc(O)c12 | -1.34
2 | C1CCN2CC3CC(CN4CCCC[C@H]34)C2C1 (stereo not given in full) | 1.22
3 | C/C(=C\COc1cc(=O)[nH]c2ccccc12)CCC(O)C(C)(C)O (stereo not given) | -0.128
4 | C=C1CCC(O)C/C1=C\C=C1/CCCC2(C)C1CCC2C(C)/C=C/C(C)C(C)C (stereo not given) | -0.228
5 | O=C(O)c1cc(O)c2c(c1)C(=O)c1cccc(O)c1C2=O | 0.381
6 | Cc1cc(O)c2c(c1)C(=O)c1cccc(O)c1C2=O | 0.974
7 | C=C(CO)C1Cc2c(ccc3c(=O)c4c(oc23)COc2cc(OC)c(OC)cc2-4)O1 (stereo not given) | 0.0519
8 | Cc1c(C)c2c(c(C)c1OC(=O)CCC(=O)O)CC[C@@](C)(CCC[C@H](C)CCC[C@H](C)CCCC(C)C)O2 | 0.648
9 | Oc1cc(O)c2c(c1)O[C@H](c1ccc(O)c(O)c1)[C@@H](O)C2 | 0.0727
10 | CC1(C)S[C@@H]2[C@H](NC(=O)C(N)c3ccccc3)C(=O)N2[C@H]1C(=O)O (stereo not given in full) | -0.57
11 | COC1=CC(=O)CC(C)C12Oc1c(Cl)c(OC)cc(OC)c1C2=O (stereo not given) | 0.0156
12 | O=C(/C=C/c1ccc(O)c(O)c1)O[C@@H]1CC(O)(C(=O)O)CC(O)C1O (stereo not given in full) | 0.588
13 | CC1(C)C=Cc2c(c3ccccc3[nH]c2=O)O1 | 0.817
14 | COc1cc2c(cc1OC)C(Cc1ccc(OC)c(OC)c1Oc1cc3c(cc1OC)-c1c(OC)c(OC)cc4c1C(C3)N(C)CC4)N(C)CC2 (stereo not given) | 0.304
15 | NC(=O)NCCC[C@H](N)C(=O)O | -0.102
16 | O=C(O)C1OC(O)C(O)C(O)C1O (stereo not given) | 0.395
17 | COc1cc(/C=C/C(=O)N2CCCCC2=O)cc(OC)c1OC | 1.28
18 | CN1CCc2cccc3c2C1Cc1ccc(O)c(O)c1-3 (stereo not given) | -0.131
19 | O=C(O)C1=C[C@@H](O)[C@@H](O)[C@H](O)C1 | 0.3
20 | C[C@@H]1O[C@@H](OC[C@H]2O[C@@H](Oc3c(-c4cccc(O)c4O)oc4cc(O)cc(O)c4c3=O)[C@H](O)[C@@H](O)[C@@H]2O)[C@H](O)[C@H](O)[C@H]1O | 1.27

Row | SMILES | secreted FVIII-Gluc luciferase Z-score
21 | O=c1cc(-c2ccccc2O)oc2cc(O)cc(O)c12 | 0.64
22 | COc1ccc2cc1Oc1ccc(cc1)C[C@H]1c3cc(c(OC)cc3CCN1C)Oc1c(OC)c(OC)cc3c1[C@H](C2)N(C)CC3 | 0.132
23 | CC(C)[C@@H](C)/C=C/[C@@H](C)[C@H]1CC[C@H]2C3=CC=C4C[C@@H](O)CC[C@]4(C)[C@H]3CC[C@]12C | 0.958
24 | Oc1ccc(/C=C/c2cc(O)cc(O)c2)cc1 | 0.294
25 | C[C@H]1[C@H](C)CC[C@]2(C(=O)O)CC[C@]3(C)C(=CC[C@@H]4[C@@]5(C)CC[C@H](O)C(C)(C)[C@@H]5CC[C@]43C)[C@H]12 | 0.136
26 | C=CC(C)(O)CCC=C(C)C (stereo not given) | -0.395
27 | CC(C)c1ccc2c(c1)CCC1C(C)(CN)CCC[C@]21C (stereo not given in full) | 0.04
28 | O=c1c(O)c(-c2cc(O)c(O)c(O)c2)oc2cc(O)cc(O)c12 | 0.93
29 | NC(Cn1ccc(=O)c(O)c1)C(=O)O (stereo not given) | 0.208
30 | O=C(O)CCCC[C@@H]1SC[C@@H]2NC(=O)N[C@@H]21 | 0.929
31 | CCc1cn(C2CC(O)C(CO)O2)c(=O)[nH]c1=O (stereo not given) | -0.382
32 | COc1ccc2c(c1OC)C(Cc1ccccc1)N1CCc3cc4c(cc3C1C2)OCO4 (stereo not given) | 0.496
33 | Nc1nc2c(ncn2[C@@H]2O[C@H](CO)[C@@H](O)[C@H]2O)c(=O)[nH]1 | 1.04
34 | COc1ccc(-c2oc3ccccc3c(=O)c2O)cc1 | -1.09
35 | CC1(C)CC[C@]2(C(=O)O)CC[C@]3(C)C(=CC[C@@H]4[C@@]5(C)CC[C@H](O)C(C)(C)[C@@H]5CC[C@]43C)[C@@H]2C1 | 0.157
36 | Nc1ncnc2c1ncn2C1OC(CO)C(O)C1OP(=O)(O)O (stereo not given) | -0.295
37 | Cc1c(C(=O)O)c(O)cc2c1C(=O)c1c(O)c([C@H]3O[C@H](CO)[C@@H](O)[C@H](O)[C@H]3O)c(O)c(O)c1C2=O | 0.527 and 0.738
38 | CC1=C(/C=C/C(C)=C/C=C/C(C)=C/C(=O)O)C(C)(C)CCC1 | -0.377
39 | COc1cc2c(cc1OC)C(=O)N(C)CC2 | 0.547
40 | Cc1cc(=O)cc2oc3cc(N)c(-c4c(C)cc(O)cc4O)c(C)c3nc1-2 | -0.31
